The first test concerns the target HOXA4 (Homo sapiens, UniProt Q00056 201-287, W262R). Nature of the test: PBM; 200 nM protein, PBS. Particulars: dsDNA, one strand shown.
Chain of HOXA4 (Homo sapiens, UniProt Q00056 201-287, W262R) (Q00056 201-287 W262R): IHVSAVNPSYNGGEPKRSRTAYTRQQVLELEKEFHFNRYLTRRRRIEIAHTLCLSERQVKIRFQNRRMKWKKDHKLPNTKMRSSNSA
Consider CATGATTA, for which the binding signal was 10.4 upbm affinity estimate (log intensity, higher = more binding, comparable within an allelic series).

Turning to AGTCCCCG, the binding signal was 9.96 upbm affinity estimate (log intensity, higher = more binding, comparable within an allelic series).

Consider TAAAATTA, for which the binding signal was 10.3 upbm affinity estimate (log intensity, higher = more binding, comparable within an allelic series).

Consider CTCCCACC, for which the binding signal was 9.83 upbm affinity estimate (log intensity, higher = more binding, comparable within an allelic series).

In the case of CCACGCCC, the binding signal is 9.84 upbm affinity estimate (log intensity, higher = more binding, comparable within an allelic series).

Turning to CAGACCTC, the binding signal was 9.86 upbm affinity estimate (log intensity, higher = more binding, comparable within an allelic series).

Regarding AACATTAG, the binding signal was 10.2 upbm affinity estimate (log intensity, higher = more binding, comparable within an allelic series).

As to CCAGCGGG, the binding signal is 9.83 upbm affinity estimate (log intensity, higher = more binding, comparable within an allelic series).

Take AATCCCCC: the binding signal was 9.83 upbm affinity estimate (log intensity, higher = more binding, comparable within an allelic series).

Turning to CACGGTGC, the binding signal was 9.98 upbm affinity estimate (log intensity, higher = more binding, comparable within an allelic series).

Regarding CCTGCTCC, the binding signal was 9.98 upbm affinity estimate (log intensity, higher = more binding, comparable within an allelic series).

Consider CCAGCCGG, for which the binding signal is 9.8 upbm affinity estimate (log intensity, higher = more binding, comparable within an allelic series).

AATTGTTC: the binding signal was 10.4 upbm affinity estimate (log intensity, higher = more binding, comparable within an allelic series).

Take CAATTTAG: the binding signal was 10.5 upbm affinity estimate (log intensity, higher = more binding, comparable within an allelic series).

For AGGGGGCA, the binding signal was 9.67 upbm affinity estimate (log intensity, higher = more binding, comparable within an allelic series).

AAGCTAAT: the binding signal was 10.3 upbm affinity estimate (log intensity, higher = more binding, comparable within an allelic series).

Take CAATCACG: the binding signal was 10.3 upbm affinity estimate (log intensity, higher = more binding, comparable within an allelic series).

In the case of GGCGAGCC, the binding signal is 9.78 upbm affinity estimate (log intensity, higher = more binding, comparable within an allelic series).

With ACCCTAGG, the binding signal is 9.88 upbm affinity estimate (log intensity, higher = more binding, comparable within an allelic series).

Turning to TGATGACA, the binding signal is 10.2 upbm affinity estimate (log intensity, higher = more binding, comparable within an allelic series).

As to AGCTCCCC, the binding signal was 9.71 upbm affinity estimate (log intensity, higher = more binding, comparable within an allelic series).

Turning to CCTCCGTC, the binding signal was 9.85 upbm affinity estimate (log intensity, higher = more binding, comparable within an allelic series).

Consider CCTGGGCG, for which the binding signal was 9.75 upbm affinity estimate (log intensity, higher = more binding, comparable within an allelic series).

GGACTCCC: the binding signal is 9.88 upbm affinity estimate (log intensity, higher = more binding, comparable within an allelic series).

Regarding GAGTAATA, the binding signal is 10.3 upbm affinity estimate (log intensity, higher = more binding, comparable within an allelic series).

Turning to ACGTTAAT, the binding signal was 10.6 upbm affinity estimate (log intensity, higher = more binding, comparable within an allelic series).

For the sequence CCTCGTCC, the binding signal is 9.94 upbm affinity estimate (log intensity, higher = more binding, comparable within an allelic series).

As to ACCTGCCG, the binding signal is 9.93 upbm affinity estimate (log intensity, higher = more binding, comparable within an allelic series).

On to CCGGCACG, for which the binding signal was 9.89 upbm affinity estimate (log intensity, higher = more binding, comparable within an allelic series).

With AGTAATTC, the binding signal is 10.4 upbm affinity estimate (log intensity, higher = more binding, comparable within an allelic series).

Turning to GATTTATA, the binding signal is 10.4 upbm affinity estimate (log intensity, higher = more binding, comparable within an allelic series).

Regarding ATAAATCG, the binding signal is 10.2 upbm affinity estimate (log intensity, higher = more binding, comparable within an allelic series).

Consider CCTCCAGC, for which the binding signal is 9.79 upbm affinity estimate (log intensity, higher = more binding, comparable within an allelic series).

CAGGGGGA: the binding signal was 9.68 upbm affinity estimate (log intensity, higher = more binding, comparable within an allelic series).

CCCCGACC: the binding signal was 9.87 upbm affinity estimate (log intensity, higher = more binding, comparable within an allelic series).

In the case of ACGTTTAG, the binding signal was 10.2 upbm affinity estimate (log intensity, higher = more binding, comparable within an allelic series).

With AGGGCGAG, the binding signal was 9.83 upbm affinity estimate (log intensity, higher = more binding, comparable within an allelic series).

As for AGTCCTTC, the binding signal was 9.96 upbm affinity estimate (log intensity, higher = more binding, comparable within an allelic series).

For the sequence CTCATCTA, the binding signal is 10.3 upbm affinity estimate (log intensity, higher = more binding, comparable within an allelic series).

Turning to CGTCAATA, the binding signal was 10.2 upbm affinity estimate (log intensity, higher = more binding, comparable within an allelic series).

The target of another test is HOXA4 (Homo sapiens, UniProt Q00056 201-287, R217L). Nature of the test: PBM; 200 nM protein, PBS. As to conditions: dsDNA, one strand shown.
Chain of HOXA4 (Homo sapiens, UniProt Q00056 201-287, R217L) (Q00056 201-287 R217L): as the sequence (Q00056 201-287 W262R) above, with R17L, R62W counted along it
CATGATTA: the binding signal is 11.4 upbm affinity estimate (log intensity, higher = more binding, comparable within an allelic series).

Consider AGTCCCCG, for which the binding signal was 9.67 upbm affinity estimate (log intensity, higher = more binding, comparable within an allelic series).

For the sequence CTCCCACC, the binding signal is 9.72 upbm affinity estimate (log intensity, higher = more binding, comparable within an allelic series).

CCACGCCC: the binding signal is 9.85 upbm affinity estimate (log intensity, higher = more binding, comparable within an allelic series).

With CAGACCTC, the binding signal was 9.83 upbm affinity estimate (log intensity, higher = more binding, comparable within an allelic series).

Consider AACATTAG, for which the binding signal is 10.8 upbm affinity estimate (log intensity, higher = more binding, comparable within an allelic series).

On to CCAGCGGG, for which the binding signal was 9.65 upbm affinity estimate (log intensity, higher = more binding, comparable within an allelic series).

For AATCCCCC, the binding signal is 9.86 upbm affinity estimate (log intensity, higher = more binding, comparable within an allelic series).

For CACGGTGC, the binding signal is 9.8 upbm affinity estimate (log intensity, higher = more binding, comparable within an allelic series).

On to CCTGCTCC, for which the binding signal was 9.88 upbm affinity estimate (log intensity, higher = more binding, comparable within an allelic series).

For the sequence CCAGCCGG, the binding signal was 9.68 upbm affinity estimate (log intensity, higher = more binding, comparable within an allelic series).

Regarding AGGGGGCA, the binding signal was 9.81 upbm affinity estimate (log intensity, higher = more binding, comparable within an allelic series).

Take CAATCACG: the binding signal is 10.8 upbm affinity estimate (log intensity, higher = more binding, comparable within an allelic series).

As for GGCGAGCC, the binding signal was 9.59 upbm affinity estimate (log intensity, higher = more binding, comparable within an allelic series).

On to ACCCTAGG, for which the binding signal was 9.89 upbm affinity estimate (log intensity, higher = more binding, comparable within an allelic series).

For the sequence AGCTCCCC, the binding signal is 9.69 upbm affinity estimate (log intensity, higher = more binding, comparable within an allelic series).

On to CCTCCGTC, for which the binding signal is 9.8 upbm affinity estimate (log intensity, higher = more binding, comparable within an allelic series).

Regarding CCTGGGCG, the binding signal is 9.75 upbm affinity estimate (log intensity, higher = more binding, comparable within an allelic series).

In the case of GGACTCCC, the binding signal was 9.72 upbm affinity estimate (log intensity, higher = more binding, comparable within an allelic series).

Consider ACGTTAAT, for which the binding signal is 11.6 upbm affinity estimate (log intensity, higher = more binding, comparable within an allelic series).

Consider CCTCGTCC, for which the binding signal was 9.95 upbm affinity estimate (log intensity, higher = more binding, comparable within an allelic series).

Turning to ACCTGCCG, the binding signal was 9.82 upbm affinity estimate (log intensity, higher = more binding, comparable within an allelic series).

As for CCGGCACG, the binding signal is 9.91 upbm affinity estimate (log intensity, higher = more binding, comparable within an allelic series).

Take CCTCCAGC: the binding signal is 9.82 upbm affinity estimate (log intensity, higher = more binding, comparable within an allelic series).

CAGGGGGA: the binding signal is 9.64 upbm affinity estimate (log intensity, higher = more binding, comparable within an allelic series).

Regarding CCCCGACC, the binding signal is 9.84 upbm affinity estimate (log intensity, higher = more binding, comparable within an allelic series).

Consider AGGGCGAG, for which the binding signal is 9.74 upbm affinity estimate (log intensity, higher = more binding, comparable within an allelic series).

Consider AGTCCTTC, for which the binding signal is 9.81 upbm affinity estimate (log intensity, higher = more binding, comparable within an allelic series).

(Values after publication PMC11006913.)
